Pf Dd2 inh – inhibitors of Plasmodium falciparum Dd2 growth | P. falciparum Dd2 growth, SYBR Green, 72 h | Potency, µM (series often up to 28.9 µM), without a hit: at the top dose activity, negative = inhibition, actives largely listed as inhibitors | AID 1347417 | hit rate 4.3% among 120,000; active = well fitted inhibition curve with a large enough effect;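 note: plate controls were DMSO vehicle for no effect and reference drug for full effect; nearly all actives have a fitted effect of over 65% in size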
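Infected erythrocytes (Dd2, 0.3% parasitemia, 2.5% hematocrit final) are added to compound in RPMI-1640/Albumax II medium, grown 72 h at 37C in low oxygen, then lysed with saponin/Triton-X containing SYBR Green and read by fluorescence.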
Starred values were filed as active, the others as inactive; i = inactive; ! = not confirmed by another sample; [ ] = dose if it differs, or a comment. This excerpt belongs to a sample that is enriched for hits. Potency is the fitted concentration of half-maximal effect.

SMILES	Pf Dd2 inh
CCCn1c2ccccc2c2cnn(CC(=O)NCCCN3CCCCC3)c(=O)c21	-19.2%
Cc1cc(Nc2cccc(Cl)c2)nc2ccc(NC(=O)Cc3ccc(Cl)cc3)cc12	-23.7%
O=C(c1ccco1)N1CC[C@@H]2COCCN(Cc3ccccc3)[C@@H]2C1	-0.8%
CC(=O)N1CCC(N2CCC[C@H]2c2nc(-c3ccc(-n4ccnc4)nc3)no2)CC1	-21.4%[44.1 µM]
COc1ccccc1/C=C/C(=O)Nc1nc2n(n1)C(c1ccc(F)cc1)C=C(c1ccccc1)N2 (centres undefined)	10µM*
COc1ccc(-c2nnc3ccc(N(C)Cc4ccccc4)nn23)nc1	7.94µM*
CNC(=O)c1ccc(CNc2cc(C3CC(O)C3)nc(N)n2)o1 (centres undefined)	-7.8%
Cc1cccc(OCC(=O)Nc2nc3c(s2)CC(C(C)(C)C)CC3)c1C (centres undefined)	16.2%
Cn1cc(C(=O)N2CCC(F)(c3nc(-c4ccncc4)no3)CC2)cn1	-7.7%
CCc1ccc(C(=O)NCCn2ccn3nc(-c4ccc(F)cc4)cc3c2=O)cc1	3.98µM*
CN(Cc1ccc(-c2ccccc2)cc1)Cc1cccc(F)c1	-11.1%[44.1 µM]
FC(F)(F)c1ccc2nc([C@H]3CCN(C4CCCCC4)C3)[nH]c2c1	7.94µM*
COc1cc(CN2CCOCC2)ccc1OCC(O)CN1CCSCC1 (centres undefined)	-8.4%
CCOC(=O)CC1c2cc(OCC)c(OCC)cc2CCN1C(=O)Nc1cccc(Cl)c1 (centres undefined)	-22.8%
O=C(NCC1CCOCC1)C1c2ccccc2C(=O)N(Cc2ccccc2)C12CCCC2 (centres undefined)	-23.4%
Cn1cc(-c2cnc3[nH]cc(CC(=O)NC4CCC4)c3c2)cn1	i
O=C(NCCc1csc2nc(-c3ccc(F)cc3)nn12)c1cccc(C(F)(F)F)c1	49.3%[5.79 µM]
COc1cccc(N2C(=O)NC(=NC3CCCC3)C23CCCN(Cc2ccc(N(C)C)cc2)C3)c1 (centres undefined)	11.2µM*
O=C(C1CC1)N1CCC2(C1)C(=O)N(CCc1ccccc1)c1ccccc12 (centres undefined)	6.31µM*!
COC(=O)c1cc2sc(C)cc2n1Cc1cccc(OC)c1	10µM*
COc1ccc(CNC(=O)CC[C@H]2CNC(=O)[C@@H]3[C@@H](CCN3C3CCCCC3)N2C)cc1	i
COc1cccc(NC(=O)CC2Nc3cc(C)c(C)cc3NC2=O)c1 (centres undefined)	2.24µM*
CCOC(=O)C1CCN(C(=O)c2ccc3c(c2)sc2nc(-c4ccc(OCC)cc4)cn23)CC1	8.91µM*
CN1C(=O)[C@H]2CN(Cc3ccc4[nH]ccc4c3)C[C@H]2C1=O	i
COCCN1Cc2ccc(NCc3ccccc3)nc2C(C)(C(=O)NCc2ccccc2)C1 (centres undefined)	-26.5%
SMILES	Pf Dd2 inh
NCCCC(=O)N1CCCC(N2CCN(Cc3ccc4c(c3)OCO4)CC2)C1 (centres undefined)	7.0%
CCC(=O)NCCc1nc2cc(NC(=O)c3cccc(Br)c3)ccc2n1C	-19.1%
CCN1CC2(CCN(C(=O)C3CCCCN3Cc3ccccc3)CC2)OC1=O (centres undefined)	-4.3%
N#Cc1cccc(C(=O)N2CCNc3cnc(Nc4cccc(F)c4)nc3C2)c1	i
Cc1ccc(C)c2sc(N3CCN(C(=O)c4ccco4)CC3)nc12	8.7%
CC(C)NC(=O)CCC[C@@H]1[C@H]2CCCN3CCC[C@@H](CN1C(=O)c1cccnc1)[C@@H]23	i
c1ccc(Nc2cnc3ccc(N4CCOCC4)nn23)cc1	i
CCOC(=O)c1cnc2c(C)c(Cl)ccc2c1Nc1ccc(C)cc1C	-23.4%
CCCOc1ccccc1CCCNC(=O)[C@H]1CCC[C@@H](O)C1	-12.5%
CC1=Nc2cc(C(=O)N3CCCCC3)ccc2Sc2ccc(C)cc21	i
CCCS(=O)(=O)N[C@H]1CO[C@H]2[C@@H]1OC[C@H]2OC(=O)Nc1ccc(OC)cc1	14.2%[44.1 µM]
CO[C@H]1[C@H](NC(=O)c2cc(C)nn2C)c2ccccc2C12CCNCC2	-2.9%
COC(=O)CSc1nnc2n(-c3ccccc3)c(=O)c3c4c(sc3n12)COC(C(C)C)C4 (centres undefined)	33.7%
Cc1cnc(C(=O)N2CCC(N3C(=O)C4(CCCC4)C3c3scnc3C)CC2)cn1 (centres undefined)	-6.0%
COCC1CN(C2CCC2)CC12CCN(C(=O)COc1cccc(C)c1)CC2 (centres undefined)	5.01µM*
CC(C)NC(=O)Cc1csc2nc(-c3ccccc3)cn12	39.7%
COc1ccc(C(CNC(=O)c2oc3ccc(C)cc3c2C)N2CCOCC2)cc1 (centres undefined)	-19.4%
O=C(O)C[C@@H]1CCN(C(=O)NC2CCCCC2)C[C@@H]1CCN1C[C@@H]2C[C@H](C1)c1cccc(=O)n1C2	18.5%
Cc1cccc(S(=O)(=O)c2cn(Cc3ccccc3)c3cc(N4CCCC(C)C4)c(F)cc3c2=O)c1 (centres undefined)	i
CC1CCCCN1C(=O)c1ccc2c(c1)N(Cc1cccc(Cl)c1)C(=O)c1ccccc1S2=O (centres undefined)	-12.4%
O=C1Cc2c(-c3cccc(C(F)(F)F)c3)n[nH]c2CN1Cc1ccccc1	i
COCCc1nn2c(=O)cc(COC(=O)c3ccc(Br)cc3)nc2s1	-14.1%
CCNCc1ccc(-c2ccccc2)o1	-27.1%
CCc1nc(NC(=O)C2CC(=O)N(c3n[nH]c4cc(Br)ccc34)C2)sc1C (centres undefined)	-19.4%
CCOc1ccc(CC(=O)N2[C@@H]3CC[C@H]2CC(NC(=O)c2cnc(C)cn2)C3)cc1 (some centres undefined)	i
SMILES	Pf Dd2 inh
CCOc1ccccc1CN1CCC2(CCN(C(=O)Cc3ccccn3)CC2)Oc2ccccc21	11.2µM*!
COc1ccccc1CN1CCCc2nc(C)nc(-c3ccc(O)cc3)c2C1	-16.1%
Cc1ccccc1CN1CCc2nc(C(=O)N3CCOCC3)oc2CC1	i
Cc1ncccc1OCC1CN(Cc2cccc(C(F)(F)F)c2)C(=O)c2c(ccnc2-c2ccc(OCC(=O)O)cc2)O1 (centres undefined)	-3.8%
Cc1ccc(-c2nnc(Nc3cccc(Cl)c3)c3ccccc23)cc1S(=O)(=O)N1CCN(C)CC1	-5.2%
CCCS(=O)(=O)N1CCC(Cn2c(C)cnc2C2CC2)CC1	-13.3%
O=C(C1CCCC1)N1CC(c2nc(CCOCC3CCOCC3)no2)C1	i
CCCn1cc(-c2ccncc2)cc1C(=O)N1CCN(C)CC1	i
CC(C)Cc1cn(CC2CCCN(C(=O)c3n[nH]c4c3CCCC4)C2)nn1 (centres undefined)	-3.4%
COc1ccc(C(=O)N2CCc3nnc([C@@H]4C[C@@H](O)CN4C)n3CC2)cn1	-1.9%
Fc1cccc(-c2nnn3c2nc(NCCc2ccccc2)c2ccccc23)c1	19.2%
COC(=O)[C@@H]1Cc2c([nH]c3ccccc23)[C@H]2C[C@@H](NCCNC(C)=O)C[C@@H](c3ccc(C)cc3)N21	i
COCC1CN(C2CCC2)CC12CCN(C(=O)c1cccs1)CC2 (centres undefined)	-11.5%
COc1ccc(-c2ccc3ncc(Nc4cccc(Cl)c4)n3n2)cn1	-6.7%[44.1 µM]
